# ChEMBL document CHEMBL3988442, “University of Dundee, Small-Polar-MMV Screening Library” (2021)
# The whole screen tested about 48,000 compounds, of which about 13,000 (27%) showed an effect of 50% or more. The list shows a part of the results.
# Test system: Wolbachia pipientis
# Assay: Anti-Wolbachia Cell-Based Screen
# Format: functional
# Parameters: scale not given: in the data most compounds retested in dose-response had high values
# Conditions: 5 µM
row,SMILES,Percent Effect
1,CCCn1cc(CN2CCCC2c2nccc(CN(C)C)n2)cn1 (centres undefined),91.04%
2,COc1cc(/C=C/c2ncc(C(=O)O)s2)cc(Cl)c1O,10.97%
3,CC(C)c1nnc2n1CCN(CCCS(=O)(=O)c1ccccc1)C2,-6.679%
4,COc1ccccc1CN1C(=O)O[C@@H]2CN(c3ccccn3)C[C@@H]21,2.644%
5,CN(Cc1ccco1)Cc1ccccc1CNC(=O)c1cc[nH]n1,-6.684%
6,O=C(CCc1nnc2ccccn2c1=O)NCc1ccc2c(c1)OCO2,110.3%
7,CCCC1SCCN1C(=O)c1ccc(-n2ncc(C#N)c2N)cc1 (centres undefined),-7.11%
8,Cc1ccc(C(=O)Nc2ccccc2F)n1C,94.36%
9,Cc1cccc2sc(NC(=O)CN3CCCC4(CC3)CNC(=O)O4)nc12 (centres undefined),-7.394%
10,Cc1cnn(CC(C)NCC(=O)Nc2ccc(Cl)cn2)c1 (centres undefined),-4.944%
11,CC(C)(C)C(=O)N1CCC(c2nc(O)cc(-c3ccccn3)n2)CC1,-20.96%
12,Cc1cc(CNC(=O)c2cnoc2C)c(C)o1,146.4%
13,CC(CCN1CCCn2nc(CNS(C)(=O)=O)cc2C1)c1ccccc1 (centres undefined),111.7%
14,CCOC(=O)[C@H]1[C@@H](O)C(=O)N(C)C12CCN(S(=O)(=O)CC)CC2,107.6%
15,O=C(NCC1CC1)C1CN(C(=O)Cc2cccs2)CC12CCOCC2 (centres undefined),5.816%
16,Cc1noc(C)c1CN1C(=O)[C@H]2CC[C@@H]1CN(Cc1ccc(Cl)cc1)C2,-8.21%
17,Cn1cc(C[C@H]2[C@@H](O)CCN2C(=O)C2CCC2)cn1,-13.15%
18,CN(Cc1ccccc1NCc1cscn1)C(=O)c1cccs1,-0.6624%
19,O=C(C1CCC1)N1CC[C@@H]2CN(Cc3cccnc3)S(=O)(=O)[C@@H]2CC1,102.5%
20,COCCc1noc(CNC2CCCN(c3cccnn3)C2)n1 (centres undefined),6.075%
21,O=C(N1CCCCC1)N1CCN(CC(O)c2ccc(F)cc2)CC1 (centres undefined),-12.83%
22,O=C(O)C1(Oc2ccc3c(c2)OCO3)CCN(C2CCOCC2)CC1,140.6%
23,Cc1cccc(S(=O)(=O)N2C[C@H]3C[C@H](C(=O)NC4CCC4)[C@@H](C2)O3)c1,-10.53%
24,CCc1nnc2ccc(NCC3(O)CCOCC3)nn12,-3.397%
25,CCOc1ccc2nc(CN3CCC(CNC(C)=O)C3)ccc2c1 (centres undefined),0.9569%

row,SMILES,Percent Effect
1,CCN1C(=O)CC(c2ccccc2)C12CCN(c1ncc(C)cn1)CC2 (centres undefined),-13.83%
2,CS(=O)(=O)NCc1noc2c1CN(C(=O)c1ccsc1)CC2,8.076%
3,CN(C)C(=O)CNC(=O)c1ccc2c(-c3nccs3)noc2c1,-0.7255%
4,CN(Cc1cccs1)C1CCC[C@@H]2CN(C(N)=O)C[C@H]12.O=C(O)C(F)(F)F (some centres undefined),5.173%
5,Cc1cc(C)c2c(N3CCCN(C(=O)C4CCC4)CC3)ncnc2n1,89.28%
6,Cc1[nH]nc(CCC(=O)N2C[C@H]3CC[C@@H]2CN(C(=O)N(C)C)C3)c1C,-18.31%
7,CCc1noc(CN2CCN(c3nccs3)CC2)n1,91.95%
8,Cc1nc2cc(C(=O)N(CCC#N)CCC#N)ccc2n1C,-0.9305%
9,Cc1ccc(C(=O)NCCCN(C(C)C)S(C)(=O)=O)c(=O)[nH]1,16.76%
10,Cc1nc(NC(C)C)nc2c1CN(Cc1nccn1C)CC2,3.247%
11,CC1CCN(Cn2nc(-c3ccc(F)cc3)oc2=O)CC1,4.807%
12,COCCN1C[C@H]2CC[C@@]3(N=C(C)N(CC4CC4)C3=O)[C@H]2C1.O=C(O)C(F)(F)F,-0.9614%
13,COc1cc(C2(C(=O)N3CCN(CC(C)O)CC3)CC2)ccc1C (centres undefined),6.894%
14,CN(C)c1ccc(NC(=O)N2CCc3sccc3C2)cn1,-14.46%
15,Fc1cnc(N2CC[C@@H]3O[C@@H](COCc4cccnc4)CC[C@@H]32)nc1.O=C(O)C(F)(F)F,-5.936%
16,COc1ccc(-c2cc(C3CCN(C(C)=O)CC3)ccn2)cc1,135.1%
17,Cc1cc(N2CCC(CO)(CC3CCCCO3)CC2)nc2ccccc12 (centres undefined),-15.69%
18,O=C(CNC(=O)C1CCCC1)NCC(O)c1ccc2ccccc2c1 (centres undefined),-9.214%
19,Cn1nccc1C(=O)N1CCOC(Cc2ccc(F)cc2)C1 (centres undefined),-2.544%
20,CO[C@@H]1CCN(S(=O)(=O)c2cccs2)[C@H]1Cc1cccnc1.O=C(O)C(F)(F)F,5.775%
21,COc1ccc(CC(=O)N2CCc3nnc(N(C)C)cc3C2)cc1F,-3.012%
22,CNC(=O)c1cccc(CCNC(=O)N2CCc3ccccc3C2)c1,1.406%
23,O=C(CN1CCCCC1Cn1cncn1)NCCC1=CCCCC1 (centres undefined),-14.45%
24,C1CC(N2C[C@@H]3COC[C@]3(COCC3CCOCC3)C2)C1.O=C(O)C(F)(F)F,101.5%
25,COc1ccc(CNCCc2cc(F)cc3c2OCOC3)cc1O,19%

row,SMILES,Percent Effect
1,COc1ncnc(N)c1CNCC(C)Oc1ccccc1Cl (centres undefined),-1.664%
2,COc1ccc(C(=O)N2CCC(Oc3ccc(C)cc3)(C(=O)O)CC2)o1,-8.575%
3,O=C(NCCCn1ccnc1)NCC(c1ccco1)N1CCCC1 (centres undefined),97.42%
4,CN(Cc1ccc(F)cc1)C(=O)CN1CCCCC1Cn1cncn1 (centres undefined),-13.17%
5,CC(=O)N1CCC2(CC1)[C@@H]1CN(C(=O)N(C)C)C[C@@H]1C(=O)N2C,-8.179%
6,O=C1CC(N(C(=O)c2ccc(-n3cccc3)cc2)C2CC2)C(=O)N1 (centres undefined),-5.765%
7,CN1C[C@@H](N)C[C@H]1C(=O)N1CCC(Cc2ccc(F)cc2)CC1,81.94%
8,CCOC(=O)[C@H]1[C@@H](O)C(=O)N(C)C12CCN(C(=O)OC)CC2,97.39%
9,CCOCCn1c(=O)[nH]c2cc(C(=O)N(C)Cc3cnn(C)c3)ccc21,6.487%
10,CCc1cnc(CCNC(=O)N2CCCC(c3ncc[nH]3)C2)s1 (centres undefined),-8.688%
11,COCCOCC(=O)N1CCC2(CCCN(C3CCOCC3)C2=O)C1 (centres undefined),121%
12,Cn1ncc(N2CCC(CNC(=O)[C@@H](N)C3CCCCC3)CC2)cc1=O,-13.96%
13,Cn1cccc1C(=O)N1CC[C@H]2[C@H]1CCN2CC1CC1.O=C(O)C(F)(F)F,2.648%
14,COC(=O)c1sccc1S(=O)(=O)N1CCC(Oc2cccnn2)CC1,13.23%
15,CCc1cc(N(C)Cc2noc(CC(C)C)n2)ncn1,121.1%
16,CCc1nc(C2CCCN2C(=O)c2ncoc2CC)no1 (centres undefined),6.406%
17,O=C(Cn1cc(Cl)cn1)Nc1ccc2c(c1)OCO2,1.967%
18,CN(CCCOc1ccccc1)Cc1nccn1C,-7.331%
19,COc1ccccc1CCNC(=O)N1CCC(n2cncn2)CC1,106.2%
20,CN1CCCN(C[C@@H]2CN(C(=O)CCC3CCCC3)C[C@@H]2CO)CC1,0.9084%
21,CCCn1cnnc1CNCc1c[nH]nc1-c1ccc(F)cc1,-2.592%
22,CC(=O)N1Cc2cnc(C(C)(C)C)nc2C1,-14.29%
23,CCN1CCO[C@@H]2CN(C(=O)COC3CCCC3)C[C@@H]2C1.O=C(O)C(F)(F)F,2.686%
24,CC1c2ncc(CNC(=O)C3CC3)n2CCN1Cc1ccsc1.O=C(O)C(F)(F)F (centres undefined),96.09%
25,CCc1nc(C)c(-c2nccn2CC2CCN(C3CCCC3)CC2)[nH]1,-19.3%

row,SMILES,Percent Effect
1,C[C@]1(O)CN(Cc2ccc(C(=O)O)cc2)CC[C@@H]1Oc1cccc(F)c1,71.72%
2,COc1ccc(OC)c(CNC2CCCN(c3cccnn3)C2)c1 (centres undefined),-14.68%
3,CC(C)[C@H]1CN(Cc2c[nH]cn2)C[C@@H]1NC(=O)CC1CCC1,-5.041%
4,CCOC(=O)[C@H]1[C@@H](O)C(=O)N(C)C12CCN(C(=O)CC(C)(C)C)CC2,89.62%
5,CCS(=O)(=O)c1ccc2c(c1)OCCCO2,-4.006%
6,CC(=O)N1CCC2(CC1)CN(C(=O)C1CC1)c1ccc(F)cc12,-23.77%
7,COCCN(Cc1ccoc1)C(=O)CSc1ccc(F)cc1,117.6%
8,CC(C)(C)CN1CCN2C(=O)N(C3CCCCC3)C[C@H]2C1,-7.444%
9,CC(=O)N1CC[C@@H](N2CCN(C)CC2)[C@@H]1Cc1ccccc1,-7.108%
10,CCN1CC2(CC1=O)CN(C(=O)NC(C)C)CCN(S(C)(=O)=O)C2 (centres undefined),100.8%
11,Cc1c[nH]c(CN(C)C(=O)CCn2cnc3ccccc32)n1,-8.611%
12,Cn1nnc(NCc2ccc(OCc3ccc(Cl)cc3)cc2)n1,101.9%
13,Cc1ccsc1CN1C[C@@H]2COC[C@]2(COCC(=O)N(C)C)C1.O=C(O)C(F)(F)F,107.4%
14,COCCCn1cnnc1C(C)NC(=O)c1[nH]c2ccc(C)cc2c1C (centres undefined),21.75%
15,CC[C@@H]1N(CC2CC2)CCC[C@]12CCC(=O)N2CCOC.O=C(O)C(F)(F)F,-7.54%
16,CC(O)C1CCN(C(=O)Nc2nc(-c3ccccc3)ns2)CC1 (centres undefined),-6.98%
17,Cc1cccnc1CN(C)C(C(=O)O)c1ccc(-n2cccn2)cc1 (centres undefined),-2.38%
18,COCCOc1ccc(NC(=O)N2CCCC2c2ccncc2)cn1 (centres undefined),-3.019%
19,O=C(NCCNc1ncccn1)C1CCN(c2ncccn2)CC1,-3.346%
20,COc1cccc(OCC2CCCN(C(=O)CCn3ccnc3)C2)c1 (centres undefined),-97.21%
21,CCNc1cc2c(nn1)CCN(C(=O)c1cccc3c1OCO3)C2,107.3%
22,COc1ccc2c(c1)CCCN(C(C)C(=O)N1CCCC1)C2 (centres undefined),19.28%
23,Cc1n[nH]c(C)c1CN(C)C(C(=O)O)c1c(F)cccc1OC(C)C (centres undefined),-15.01%
24,CCOCC(=O)N1CCC2(CC1)COCCN2CCN(C)C.O=C(O)C(F)(F)F.O=C(O)C(F)(F)F,122.8%
